PubChem BioAssay (NCI)
Compounds without any hit were thinned out: in the full panel of roughly 83,000, 20% have a hit.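 Single-dose data. Exposure time 48 hours. Values below 10 considered active.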 A number with no mark means an inactive call. Calls of active or inactive are those of the source.

System: HL-60(TB) leukemia
Test: NCI-60 one-dose screen, 48 h (100 = growth as untreated, 0 = no growth, -100 = all killed)
Settings: 10 µM unless noted

Compound	growth
O=C1Nc2cc(Cl)ccc2/C1=C\c1ccc(OCc2ccc(Br)cc2F)cc1	66.2%
Cc1ccc(C(=O)Nc2cccc(C(F)(F)F)c2)cc1Nc1nc(-c2cnccn2)nc2c1cnn2C	22%
Clc1ccc2c(NCCCn3ccnc3)c3oc4ccc(Cl)cc4c3nc2c1	78.6%
Cc1ccc(-c2cc(-c3cccc4ccccc34)n3c(n2)nc2ccccc23)cc1	7.27% (active)
CS(=O)(=O)c1ccc(-c2nc3ccccn3c2/C=N/Nc2nc(-c3ccc(Br)cc3)cs2)cc1	107%
Cc1nc2ncc(-c3ccc4ncnc(NCc5ccccc5)c4c3)cc2[nH]1	109%
O=C(CSc1nc2ccccc2c(=O)n1-c1ccccc1)N/N=C/c1ccc(Oc2ccc(Cl)cc2)cc1	106%
O=C1/C(=C/C2=Cc3ccccc3OC2)SC(=S)N1c1ccc(F)cc1	95.2%
CC1(C)[C@@H](O)CC[C@]2(C)[C@H]3CC[C@@H]4[C@H]5[C@H](C(=O)/C=C\c6ccncc6)CC[C@]5(O)CC[C@@]4(C)[C@]3(C)CC[C@@H]12	26.4%
C/C(=C(/c1ccc(O)cc1)c1ccc(OCCN(C)C)cc1)c1ccc(Cl)cc1	21.8%
NC(N)=Nc1ccc(Oc2cccc(NC(N)=Nc3ccc(Br)cc3)c2)cn1	64.8%
